Measurements from PubChem BioAssay (EPA / NIEHS).
Inconclusive results are not listed. The source made the active and inactive calls. Rule for the calls, unless noted: active = hit-call score of the fitted dose curve at least 0.9, where 1 is the maximum; inconclusive = response in the unintended direction; inactive = score below 0.9.

Columns and labels:
[1] = STM_H9_CystineISnorm_perc: Stemina devTOX quickPredict H9 human embryonic stem cell (hESC)-based Assay for Cystine (CYSS) Metabolite Biomarker, Normalized (AID 2283713; active = hit-call score of the fitted dose curve at least 0.9, where 1 is the maximum; inactive = score below 0.9)
Method in brief: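 Cells are held undifferentiated and treated for 72h, receiving fresh medium with compound every 24h. Cystine secreted during the final day is quantified by UPLC-HRMS against a labeled spike-in, then expressed relative to the DMSO vehicle median.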

[2] = read-out: ABC Transporter (ABCB1), ABCB1 (gene 5243); test: CLD_ABCB1_24hr: CellzDirect (CLD) Gene Expression Assay for ABC Transporter (ABCB1) at 24 hours (AID 2283684);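 for AC50: potency for increase in ABCB1 mRNA relative to DMSO vehicle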
Method in brief: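 ABCB1 mRNA induction versus 0.2% DMSO vehicle was read by qNPA chemiluminescence at 24 h. Cultured human hepatocytes from two donor preparations received daily fresh dosing, and phase-contrast cytotoxicity calls were annotated alongside the data.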

[3] = read-out: organic anion transporter (SLCO1B1), SLCO1B1 (gene 10599); test: CLD_SLCO1B1_24hr: CellzDirect (CLD) Gene Expression Assay for organic anion transporter (SLCO1B1) at 24 hours (AID 2283690)
Method in brief: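 SLCO1B1 mRNA induction read at 24 h by quantitative nuclease protection assay (chemiluminescence), analyzed against DMSO baseline. Human hepatocyte cultures from separate donors received fresh dosing solutions daily; vehicle 0.2% DMSO; cytotoxicity flagged by phase-contrast morphology.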

[4] = read-out: sulfotransferase (SULT2A), SULT2A1 (gene 6822); test: CLD_SULT2A_24hr: CellzDirect (CLD) Gene Expression Assay for sulfotransferase (SULT2A) at 24 hours (AID 2283694)
Method in brief: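 mRNA is measured by qNPA: probe hybridisation, S1 nuclease digestion, chemiluminescence, in lysates from human primary hepatocytes harvested 24 h after daily dosing. Vehicle was 0.2% DMSO. Phase-contrast microscopy flagged cytotoxicity (yes/no).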

[5] = read-out: ABC Transporter (ABCB1), ABCB1 (gene 5243); test: CLD_ABCB1_48hr: CellzDirect (CLD) Gene Expression Assay for ABC Transporter (ABCB1) at 48 hours (AID 2283695)
Method in brief: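 ABCB1 mRNA was measured by quantitative nuclease protection assay (chemiluminescence) 48 h after dosing. Human hepatocyte cultures from two separate donors received fresh dosing solutions daily for two days, with 0.2% DMSO as vehicle. Positive-direction fit against DMSO.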

[6] = CLD_ACTIN_48hr: CellzDirect (CLD) Gene Expression Assay for Baseline Control (Actin) at 48 hours (AID 2283702)
Method in brief: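 Background-control actin mRNA read by qNPA chemiluminescence at 48 h. Human hepatocyte cultures from two donors received fresh multi-concentration chemical doses daily for two days; 0.2% DMSO served as vehicle baseline.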

[7] = read-out: xenobiotic metabolism (CYP1A2), CYP1A2 (gene 1544); test: CLD_CYP1A2_48hr: CellzDirect (CLD) Gene Expression Assay for xenobiotic metabolism (CYP1A2) at 48 hours (AID 2283703)
Method in brief: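 Cytotoxicity was flagged yes/no from morphology, while CYP1A2 transcript induction was detected by qNPA chemiluminescence after a 48-hour exposure. Human primary hepatocyte cultures from separate donors received fresh dosing solutions daily over two days, with 0.2% DMSO as vehicle and baseline.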

[8] = read-out: Broad substrate specificity ATP-binding cassette transporter ABCG2 (Homo sapiens) (UniProt Q9UNQ0); test: CLD_ABCG2_48hr: CellzDirect (CLD) Gene Expression Assay for ABC Transporter (ABCG2) at 48 hours (AID 2283704)
Method in brief: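 ABCG2 transcript measured at 48 h by quantitative nuclease protection (chemiluminescent) and fitted for increase relative to 0.2% DMSO. Hepatocyte cultures from separate donors got fresh compound daily over two days; morphology annotated cytotoxicity.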

[9] = read-out: Glyceraldehyde-3-phosphate dehydrogenase (Homo sapiens) (UniProt P04406); test: CLD_GAPDH_48hr: CellzDirect (CLD) Gene Expression Assay for Baseline Control (Glyceraldehyde 3-phosphate dehydrogenase) at 48 hours (AID 2283706);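 note: active means higher GAPDH mRNA than DMSO vehicle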
Method in brief: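 GAPDH baseline-control readout: qNPA chemiluminescent mRNA quantitation in human liver primary cells 48 h after daily dosing on two consecutive days, vehicle 0.2% DMSO; gain of signal fitted against DMSO, cytotoxicity flagged by phase-contrast morphology.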

[10] = read-out: organic anion transporter (SLCO1B1), SLCO1B1 (gene 10599); test: CLD_SLCO1B1_48hr: CellzDirect (CLD) Gene Expression Assay for organic anion transporter (SLCO1B1) at 48 hours (AID 2283707)
Method in brief: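 SLCO1B1 transcript quantified by qNPA with chemiluminescent readout after 48 h of once-daily chemical exposure. Cultured human primary hepatocytes came from two donors, with 0.2% DMSO vehicle; positive-direction fitting against DMSO, cytotoxicity flagged by morphology.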

[11] = read-out: alkyl and aryl transferase (GSTA2), GSTA2 (gene 2939); test: CLD_GSTA2_48hr: CellzDirect (CLD) Gene Expression Assay for alkyl and aryl transferase (GSTA2) at 48 hours (AID 2283708);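 note: active means mRNA induction above DMSO vehicle baseline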
Method in brief: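 GSTA2 mRNA quantified by qNPA chemiluminescence in human primary hepatocyte lysates after 48 h of daily fresh chemical dosing. Increases fitted against 0.2% DMSO vehicle baseline; cytotoxicity from morphology annotated yes/no.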

[12] = read-out: sulfotransferase (SULT2A), SULT2A1 (gene 6822); test: CLD_SULT2A_48hr: CellzDirect (CLD) Gene Expression Assay for sulfotransferase (SULT2A) at 48 hours (AID 2283710);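 note: hits raise SULT2A1 transcript above the 0.2% DMSO vehicle baseline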
Method in brief: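 SULT2A1 transcript measured by qNPA chemiluminescence in human primary hepatocyte cultures after 48 h, with fresh dosing solutions on two consecutive days; gain-of-signal fitting against 0.2% DMSO vehicle; cytotoxicity annotated from phase-contrast morphology.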

[13] = read-out: Cytochrome P450 3A4 (Homo sapiens) (UniProt P08684); test: CLD_CYP3A4_24hr: CellzDirect (CLD) Gene Expression Assay for xenobiotic metabolism (CYP3A4) at 24 hours (AID 2283689)
Method in brief: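 CYP3A4 mRNA induction read by quantitative nuclease protection (chemiluminescence) 24 hr after dosing. Cultured human hepatocytes (two donor preparations) treated daily, vehicle 0.2% DMSO; phase-contrast morphology annotates cytotoxicity.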

[14] = read-out: glucuronosyltransferase (UGT1A1), UGT1A1 (gene 54658); test: CLD_UGT1A1_24hr: CellzDirect (CLD) Gene Expression Assay for glucuronosyltransferase (UGT1A1) at 24 hours (AID 2283696)
Method in brief: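 UGT1A1 transcript induction was measured by quantitative nuclease protection assay (chemiluminescence) in human hepatocyte cultures 24 h after daily fresh dosing, with 0.2% DMSO as vehicle and baseline.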

[15] = read-out: Cytochrome P450 2B6 (Homo sapiens) (UniProt P20813); test: CLD_CYP2B6_48hr: CellzDirect (CLD) Gene Expression Assay for xenobiotic metabolism (CYP2B6) at 48 hours (AID 2283699);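 note: actives raise transcript level above DMSO so potency reflects induction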
Method in brief: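 CYP2B6 transcript induction, read by quantitative nuclease protection (S1 digestion, chemiluminescent detection) 48 h after dosing, is fitted upward against 0.2% DMSO. Cultured human liver primary cells, two donor preparations, received fresh chemical daily over multiple concentrations.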

[16] = read-out: HMG-CoA synthase (HMGCS2), HMGCS2 (gene 3158); test: CLD_HMGCS2_24hr: CellzDirect (CLD) Gene Expression Assay for HMG-CoA synthase (HMGCS2) at 24 hours (AID 2283691)
Method in brief: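 qNPA with S1 nuclease digestion and chemiluminescent detection gave HMGCS2 transcript levels, fitted upward against 0.2% DMSO vehicle. Cultured human hepatocytes (two donors) received fresh compound daily and were harvested at 24 h; phase-contrast morphology flagged cytotoxicity.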

[17] = read-out: Cytochrome P450 2C19 (Homo sapiens) (UniProt P33261); test: CLD_CYP2C19_24hr: CellzDirect (CLD) Gene Expression Assay for xenobiotic metabolism (CYP2C19) at 24 hours (AID 2283687);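 note: activity means mRNA induction above DMSO vehicle baseline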
Method in brief: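 CYP2C19 mRNA was quantified by qNPA chemiluminescence after 24 h of daily dosing of cultured human primary hepatocytes from two donors; vehicle was 0.2% DMSO, and increases over DMSO baseline were fitted.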

[18] = read-out: HMG-CoA synthase (HMGCS2), HMGCS2 (gene 3158); test: CLD_HMGCS2_48hr: CellzDirect (CLD) Gene Expression Assay for HMG-CoA synthase (HMGCS2) at 48 hours (AID 2283711)
Method in brief: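 mRNA induction read by qNPA chemiluminescence, 48 h after dosing. Cultured primary human liver cells (two donor preparations) received fresh compound daily over two days against 0.2% DMSO vehicle; morphology-based cytotoxicity noted alongside.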

[19] = read-out: glucuronosyltransferase (UGT1A1), UGT1A1 (gene 54658); test: CLD_UGT1A1_48hr: CellzDirect (CLD) Gene Expression Assay for glucuronosyltransferase (UGT1A1) at 48 hours (AID 2283709);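 note: actives increase expression relative to DMSO so potency refers to induction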
Method in brief: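 Quantitative nuclease protection assay (chemiluminescent) for UGT1A1 mRNA at 48 h in human hepatocyte cultures from two donors, redosed daily with fresh solutions. Induction fitted relative to 0.2% DMSO; phase-contrast morphology annotated cytotoxicity.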

Measured: AC50

Chain of Broad substrate specificity ATP-binding cassette transporter ABCG2 (Homo sapiens) (Q9UNQ0 whole entry, looked up): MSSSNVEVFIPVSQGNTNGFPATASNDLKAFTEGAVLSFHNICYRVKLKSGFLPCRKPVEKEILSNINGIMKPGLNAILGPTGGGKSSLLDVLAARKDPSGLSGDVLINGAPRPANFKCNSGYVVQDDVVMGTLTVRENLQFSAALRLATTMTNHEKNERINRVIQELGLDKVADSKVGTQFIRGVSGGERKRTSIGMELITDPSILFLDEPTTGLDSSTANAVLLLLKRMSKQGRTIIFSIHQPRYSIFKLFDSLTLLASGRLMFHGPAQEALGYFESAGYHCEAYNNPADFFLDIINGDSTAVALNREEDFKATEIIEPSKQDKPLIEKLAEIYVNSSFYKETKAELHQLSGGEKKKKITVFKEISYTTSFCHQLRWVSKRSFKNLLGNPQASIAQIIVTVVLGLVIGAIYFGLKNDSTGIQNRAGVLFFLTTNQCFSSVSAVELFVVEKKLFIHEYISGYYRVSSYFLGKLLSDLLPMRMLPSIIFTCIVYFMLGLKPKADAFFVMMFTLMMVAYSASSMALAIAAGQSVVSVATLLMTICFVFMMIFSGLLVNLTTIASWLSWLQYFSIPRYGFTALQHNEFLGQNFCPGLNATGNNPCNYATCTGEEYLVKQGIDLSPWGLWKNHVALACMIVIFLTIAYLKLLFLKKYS
Chain of Cytochrome P450 3A4 (Homo sapiens) (P08684 whole entry, looked up): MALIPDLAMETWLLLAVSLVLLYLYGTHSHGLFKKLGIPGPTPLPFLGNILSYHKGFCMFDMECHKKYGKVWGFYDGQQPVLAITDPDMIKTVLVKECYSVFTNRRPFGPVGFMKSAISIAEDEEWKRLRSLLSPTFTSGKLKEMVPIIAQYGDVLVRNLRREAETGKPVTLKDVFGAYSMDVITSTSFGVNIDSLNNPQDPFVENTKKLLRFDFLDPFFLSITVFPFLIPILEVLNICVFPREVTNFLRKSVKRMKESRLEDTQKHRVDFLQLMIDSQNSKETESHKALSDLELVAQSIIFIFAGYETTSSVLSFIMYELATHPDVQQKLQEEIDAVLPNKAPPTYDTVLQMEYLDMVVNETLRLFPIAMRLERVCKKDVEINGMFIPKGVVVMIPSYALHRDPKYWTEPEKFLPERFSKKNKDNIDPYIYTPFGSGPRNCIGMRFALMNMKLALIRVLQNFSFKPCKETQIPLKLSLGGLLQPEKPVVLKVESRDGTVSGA
Chain of Glyceraldehyde-3-phosphate dehydrogenase (Homo sapiens) (P04406 whole entry, looked up): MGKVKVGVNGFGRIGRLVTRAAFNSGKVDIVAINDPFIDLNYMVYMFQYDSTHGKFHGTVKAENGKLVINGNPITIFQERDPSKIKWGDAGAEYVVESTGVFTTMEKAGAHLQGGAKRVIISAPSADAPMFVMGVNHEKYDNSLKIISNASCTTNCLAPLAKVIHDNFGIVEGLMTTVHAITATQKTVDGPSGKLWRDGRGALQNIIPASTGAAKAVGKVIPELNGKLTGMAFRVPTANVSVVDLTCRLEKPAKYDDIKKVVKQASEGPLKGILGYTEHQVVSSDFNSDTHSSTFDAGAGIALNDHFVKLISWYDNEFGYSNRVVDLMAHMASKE
Chain of Cytochrome P450 2C19 (Homo sapiens) (P33261 whole entry, looked up): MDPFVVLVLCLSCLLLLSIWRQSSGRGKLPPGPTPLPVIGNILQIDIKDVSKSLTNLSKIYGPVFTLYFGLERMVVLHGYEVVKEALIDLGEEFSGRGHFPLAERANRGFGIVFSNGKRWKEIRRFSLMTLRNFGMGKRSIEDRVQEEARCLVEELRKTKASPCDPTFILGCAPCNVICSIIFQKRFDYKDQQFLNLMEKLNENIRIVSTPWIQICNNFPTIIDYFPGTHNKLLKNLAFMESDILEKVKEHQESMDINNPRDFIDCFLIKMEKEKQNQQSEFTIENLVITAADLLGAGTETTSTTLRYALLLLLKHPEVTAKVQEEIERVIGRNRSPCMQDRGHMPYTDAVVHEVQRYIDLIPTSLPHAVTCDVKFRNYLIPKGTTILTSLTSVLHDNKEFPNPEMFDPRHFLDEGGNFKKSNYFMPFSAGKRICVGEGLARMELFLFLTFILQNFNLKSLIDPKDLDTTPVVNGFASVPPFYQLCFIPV

O=C(c1ccc(O)cc1O)c1ccc(O)cc1O
active: [1] 18.5 µM

COCCO
not listed: [1] | [13] | [14] | [15] | [16] | [17] | [18] | [19]
inactive: all other assays above

CC(C)CCCCCCc1ccc(O)cc1
active: [1] 70 µM

CCCCC(CC)CN1C(=O)C2C3C=CC(C3)C2C1=O (centres undefined)
active: [13] 20 µM | [15] 4.6 µM | [7] 12.6 µM | [12] 20 µM
inactive: [2] | [4] | [5] | [14] | [8] | [11]

C[C@]12C[C@H](O)[C@H]3[C@@H](CCC4=CC(=O)CC[C@@]43C)[C@@H]1CC[C@@H]2C(=O)CO
active: [1] 81.5 µM

CCNc1nc(N)nc(Cl)n1
active: [7] 3.97 µM
not listed: [4] | [13] | [16] | [17] | [18] | [19]
inactive: all other assays above

N#CSCSc1nc2ccccc2s1
active: [7] 2.82 µM | [1] 15.2 µM
not listed: [3] | [10] | [12] | [15] | [17] | [18] | [19]
inactive: all other assays above

CCCCOC(=O)C(C)Oc1ccc(Oc2ccc(C(F)(F)F)cn2)cc1 (centres undefined)
active: [14] 20 µM | [18] 0.263 µM
not listed: [2] | [3] | [7] | [8] | [11] | [19]
inactive: all other assays above

CCN(Cc1c(F)cccc1Cl)c1c([N+](=O)[O-])cc(C(F)(F)F)cc1[N+](=O)[O-]
inactive: [12] | [1]
active: [13] 1.45 µM | [15] 0.273 µM | [7] 0.565 µM

CCCCOCCOCCOCc1cc2c(cc1CCC)OCO2
inactive: [2] | [4] | [14] | [18]
active: [15] 0.83 µM | [7] 5.82 µM | [12] 12 µM

CN(C)C(=O)Nc1ccc(Cl)c(Cl)c1
active: [15] 3.85 µM | [7] 11.9 µM | [1] 70.5 µM
inactive: [4] | [14]

CCC(O)=C1C(=O)CC(C(=O)O)CC1=O (centres undefined)
active: [15] 0.000247 µM
not listed: [1] | [4] | [11] | [13] | [16] | [17] | [19]
inactive: all other assays above

CCCCCCC(C)OC(=O)COc1nc(F)c(Cl)c(N)c1Cl (centres undefined)
inactive: [13] | [3] | [4] | [5] | [14] | [15] | [7] | [9] | [11] | [18]

N[C@@H](Cc1cc(I)c(Oc2ccc(O)c(I)c2)c(I)c1)C(=O)O
inactive: [1]

CCOC(=O)C(C)Oc1ccc(Oc2cnc3cc(Cl)ccc3n2)cc1 (centres undefined)
active: [18] 6.86 µM | [1] 9.92 µM
not listed: [3] | [8] | [9] | [11] | [15] | [17] | [19]
inactive: all other assays above

CC(C)(C)[C@@H](O)[C@@H](Cc1ccc(Cl)cc1)n1cncn1
active: [2] 9.46 µM | [13] 2.66 µM | [7] 3.97 µM
not listed: [3] | [6] | [9] | [10] | [16] | [17]
inactive: all other assays above

c1ccc(Nc2ccccc2)cc1
inactive: [17] | [13] | [3] | [16] | [4] | [14] | [10] | [11] | [18]
active: [15] 4.79 µM | [7] 4.82 µM | [12] 3.48 µM
